A selection: hits, their analogues and other compounds. The true share with any hit is near 11%.
G9a block: inhibitors of human histone lysine methyltransferase G9a | Q96KQ7 | G9a H3K9 monomethylation, AlphaScreen, 2 h | Potency, µM (highest dose often 102 µM), inactives show at the highest dose activity, negative = inhibition, hits mostly inhibitors | actives 8.8% (n = 350,000); further: potency means the concentration at half of the fitted maximal effect; nearly all actives have a fitted effect of over 75% in size
Target sequence (Q96KQ7 913-1193 limits assumed): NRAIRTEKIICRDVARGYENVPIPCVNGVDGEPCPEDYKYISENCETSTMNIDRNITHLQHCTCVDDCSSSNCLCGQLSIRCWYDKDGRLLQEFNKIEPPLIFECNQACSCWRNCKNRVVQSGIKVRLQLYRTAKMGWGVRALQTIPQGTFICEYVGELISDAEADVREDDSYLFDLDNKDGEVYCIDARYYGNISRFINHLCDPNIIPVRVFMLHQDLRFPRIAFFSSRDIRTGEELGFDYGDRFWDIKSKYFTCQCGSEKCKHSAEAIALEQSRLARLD
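Signal arises when biotinylated H3K9 peptide, once monomethylated, bridges streptavidin donor and antibody-captured acceptor beads. Enzyme at 20 nM was preincubated 15 min with test compounds; peptide 500 nM and SAM 20 uM then reacted for 2 h.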
Tau ThT inhib: inhibitors of human tau fibril formation, thioflavin T binding; P10636; recombinant tau K18 P301L, heparin-induced fibrillization, ThT fluorescence; Potency, µM (highest dose often 57.4 µM), for the others: at the highest dose activity, negative = inhibition, actives largely listed as inhibitors; actives 2.1% (n = 270,000); further: potency means the concentration at half of the fitted maximal effect; nearly all actives have a fitted effect of over 55% in size
Target sequence (P10636 561-689 P618L limits assumed): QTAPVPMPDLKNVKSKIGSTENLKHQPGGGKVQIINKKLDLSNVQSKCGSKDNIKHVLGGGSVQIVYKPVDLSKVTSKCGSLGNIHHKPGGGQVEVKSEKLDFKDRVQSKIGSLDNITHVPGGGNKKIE
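Fibril formation assay: tau K18 P301L at 15 uM with trace Alexa 594 label, heparin inducer 20 uM, pH 7 sodium acetate buffer, 37 C for 6 hr; endpoint ThT signal.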
FBPA coupling cs: counter-screen for Giardia aldolase inhibitors: coupling enzyme system | coupling enzyme system counterscreen, AmpLite Red fluorescence | activity change, negative = inhibition, % at 58.2 µM, hits read low | actives 0.67% (n = 290,000) | AID 2472; in the data active means activity change below about -30%
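Coupling enzymes only (glyceraldehyde-3-phosphate) + compound, at 57.5 uM final, 10 min RT; add substrate/coupling/AmpLite Red mix, 20 min RT; fluorescence ex 525/em 598 nm. Actives flag coupling-system interference.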
Sfp PPTase inh: blocks B. subtilis Sfp PPTase activity. Biochemical Sfp PPTase activity, qHTS. AID 1490. actives 3.5% (n = 310,000). Potency, µM, for inactives: largest response in the series, negative = inhibition, usual class: inhibitors;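 further: the enzyme is Sfp with the accession as filed and its product quenches rhodamine fluorescence; potency means the concentration at half of the fitted maximal effect; 0% = enzyme reaction without inhibitor and -100% = no enzyme wells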
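After 15 min at room temperature with compound, 15 nM Sfp received 5 uM rhodamine-CoA plus 12.5 uM BHQ-2-ybbR (50 mM Hepes pH 7.6, 10 mM MgCl2). Rate came from the fluorescence difference over 30 min, ex 525/em 598 nm.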
Tau fluor cs: counter-screen for tau fibril formation inhibitors; tau K18 P301L (four-repeat tau fragment) Alexa594 fluorescence, heparin fibrillization; Potency, µM (titrated, usually from 57.7 µM), for the others: top-dose activity change, negative = decrease; actives 0.93% (n = 280,000); AID 1463; further: potency means the concentration at half of the fitted maximal effect; nearly all actives have a fitted effect of over 55% in size
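Human K18 P301L tau (15 uM unlabeled plus 0.24 uM Alexa 594-labeled, final) in 100 mM sodium acetate pH 7 was mixed with compound and 20 uM heparin and incubated 6 hr at 37 C.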
Tau fibril FP: blocks human tau fibril formation measured by polarization; P10636; AID 1468; K18 P301L tau heparin fibrillization, Alexa594 FP, 6 h; Potency, µM (doses to about 57.7 µM), for inactives: at the top dose activity, negative = inhibition, hits mostly inhibitors; actives 0.39% (n = 280,000); further: potency means the concentration at half of the fitted maximal effect; nearly all actives have a fitted effect of over 55% in size
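Compound effects on tau fibrillization are measured by Alexa 594 fluorescence polarization (ex 555, em 632 nm). K18 P301L tau is used at 15 uM with 0.24 uM labeled tracer, and 20 uM heparin induces aggregation over 6 hr at 37 C.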
Numbers without * were called inactive; [ ] = dose if it differs, or a comment. Unless noted, the call rests on the fitted dose curve; in most records, active means well fitted curve in the direction sought with a large enough effect; inconclusive means small, poorly fitted or top-dose-only effect, or another doubt; inactive means no such curve, though single readings can be large; an effect the other way counts as inactive or inconclusive. Unless noted, on the % scale 0 is the no-effect control and ±100 the full control effect.

`CC(Sc1nc2c([nH]c3ccccc32)c(=O)n1-c1ccccc1)c1ccccc1` (stereo unspecified) gave G9a block -27.8%[59 µM], Tau ThT inhib -9.7%, Tau fluor cs inconclusive and Tau fibril FP -11.7%.
For CC1=C(C(=O)OC(C)C)C(c2ccc3c(c2)OCO3)NC(=O)N1 (stereo unspecified) the results were G9a block 20.2%, FBPA coupling cs 2.1 and Sfp PPTase inh 16.4%.
O=C(NCc1ccccc1Cl)c1ccc2c(c1)NC(=O)C(CS(=O)(=O)Cc1ccc(Cl)cc1)N2 (stereo unspecified) was read as G9a block 28.2µM*, Tau ThT inhib inconclusive, Tau fluor cs -20.0% and Tau fibril FP inconclusive.
For Cc1cc(/C=C(\C#N)C(=O)NCc2ccccc2)cc(C)c1O the results were G9a block -2.7%, FBPA coupling cs 1.1 and Sfp PPTase inh -0.4%.
For CCCCNC(=O)Nc1cc(C(F)(F)F)c[nH]c1=O the results were G9a block -41.5%[12.7 µM], Tau ThT inhib -3.0%, FBPA coupling cs -43.1*, Sfp PPTase inh 0.6%, Tau fluor cs -7.1% and Tau fibril FP -10.7%.
Screening COc1cccc2c1C(=O)c1c(O)c3c(c(O)c1C2=O)C[C@@](O)(C(=O)CO)C[C@@H]3OC1CC(N)C(O)C(C)O1 (stereo partly specified) returned G9a block inconclusive and Sfp PPTase inh -5.9%.
For OC(COC(c1ccc(F)cc1)c1ccc(F)cc1)CN1CCc2ccccc2C1 (stereo unspecified) the results were G9a block 4.47µM*, Tau ThT inhib -13.9%, FBPA coupling cs 0.1, Sfp PPTase inh -19.0%, Tau fluor cs -14.1% and Tau fibril FP 2.3%.
`COc1ccccc1NC(=S)NNC(=O)c1c(Cl)c(C)nn1C` gave G9a block 25.1µM*, Tau ThT inhib inconclusive, Sfp PPTase inh 3.2%, Tau fluor cs -23.2% and Tau fibril FP -1.0%.
Screening COc1ccccc1N1CCN(C(=O)c2ccc3nc(-c4ccco4)c(-c4ccco4)nc3c2)CC1 returned G9a block 10µM*, Tau ThT inhib inconclusive, FBPA coupling cs 0.5, Sfp PPTase inh -7.2%, Tau fluor cs -15.3% and Tau fibril FP 8.6%.
For CCOC(=O)c1cc2c(ccn2C)n1Cc1ccc(C#N)cc1 the results were G9a block 39.8µM*, Tau ThT inhib inconclusive, FBPA coupling cs -4.6, Sfp PPTase inh -7.6%, Tau fluor cs inconclusive and Tau fibril FP 1.6%.
Screening c1ccc(CN2CCN(CCOCCOc3ccc4c(c3)CCC4)CC2)cc1 returned Tau ThT inhib -4.9%, FBPA coupling cs -0.1, Sfp PPTase inh 7.8%, Tau fluor cs -3.3% and Tau fibril FP -1.9%.
Screening CCOC(=O)c1nnn(-c2nonc2N)c1-c1ccc(Cl)cc1 returned G9a block 8.3%, Tau ThT inhib 6.0%, FBPA coupling cs -0.4, Sfp PPTase inh 7.9%, Tau fluor cs -3.8% and Tau fibril FP 3.4%.
For O=c1[nH]c(NNC(=S)NC2CCCCC2)nc2c1C1(CCCC1)Cc1ccccc1-2 the results were G9a block -7.9%[12.7 µM], Tau ThT inhib 2.5%, FBPA coupling cs -2.2, Sfp PPTase inh 79.4µM*, Tau fluor cs -21.3% and Tau fibril FP 0.6%.
`Cc1ccc(OCC(=O)Nc2ccccc2C(=O)OCc2cc(=O)n3ccsc3n2)cc1C` gave G9a block -37.0%[59 µM], Tau ThT inhib 3.3%, Tau fluor cs -4.4% and Tau fibril FP 0.2%.
Screening Nc1ccccc1SCc1ccccc1Cl returned G9a block inconclusive, Tau ThT inhib -13.3%, FBPA coupling cs -1.4, Sfp PPTase inh 20µM*, Tau fluor cs -27.8% and Tau fibril FP 4.6%.
Screening CCn1c(C)c(C)c2cc(C(=O)NCc3ccc(N(C)C)cc3)ccc21 returned G9a block 12.6µM*, Tau ThT inhib -16.4%, Tau fluor cs -29.8% and Tau fibril FP 16.8%.
For COC(=O)/C(=N/Nc1ccccc1Cl)Sc1nnc(C(O)c2ccccc2)n1-c1ccccc1 (stereo unspecified) the results were G9a block 44.7µM*, Tau ThT inhib -3.3%, FBPA coupling cs 12.0, Sfp PPTase inh -22.1%, Tau fluor cs -1.9% and Tau fibril FP 5.6%.
`COC(=O)c1c(NC(=O)CN2C(=O)NC3(CCC(C)CC3)C2=O)sc2c1CCC2` (stereo unspecified) gave G9a block -4.7%[12.7 µM].
O=C(O)c1ccccc1C(=O)NNc1cccc(Cl)n1 was read as G9a block 44.7µM*, Tau ThT inhib -14.3%, FBPA coupling cs 4.6, Sfp PPTase inh -15.5%, Tau fluor cs -2.4% and Tau fibril FP 7.4%.
For NCCCC[C@@H](N)C(=O)O the results were G9a block 27.9%[59 µM], Tau ThT inhib 5.2%, FBPA coupling cs 0.4, Sfp PPTase inh 5.9%, Tau fluor cs 9.7% and Tau fibril FP 5.5%.
`C/C(=N\NC(=O)c1cc(C2CC2)nc2ccccc12)c1ccc(O)cc1O` gave G9a block -4.3%, FBPA coupling cs 3.4 and Sfp PPTase inh 8.5%.
`NC(CSS(=O)(=O)O)=NCCC12CC3CC(CC(O)(C3)C1)C2` gave G9a block 10µM*, Tau ThT inhib 3.55µM*, FBPA coupling cs -2.4, Sfp PPTase inh 50.1µM*, Tau fluor cs -11.8% and Tau fibril FP inconclusive.
Screening O=C1CC(NCc2ccc(F)cc2)C(=O)N1c1ccccc1 (stereo unspecified) returned G9a block -47.6%, Tau ThT inhib 3.4%, FBPA coupling cs 1.8, Sfp PPTase inh 9.0%, Tau fluor cs 3.6% and Tau fibril FP 2.5%.
N/C(=N\NC(=O)c1cccs1)c1cc2cc(Cl)ccc2oc1=O was read as G9a block 13.7%[12.7 µM], Tau ThT inhib inconclusive, FBPA coupling cs 0.1, Sfp PPTase inh 17.5%, Tau fluor cs -20.7% and Tau fibril FP -7.8%.
CN(C)S(=O)(=O)c1ccc(C(=O)Nc2nc(-c3cc4ccccc4o3)cs2)cc1 was read as G9a block 4.4%[59 µM], Tau ThT inhib 1.6%, FBPA coupling cs -6.5, Sfp PPTase inh 0.6%, Tau fluor cs -18.3% and Tau fibril FP inconclusive.
For CCc1nc(C)cn1S(=O)(=O)c1ccc(Br)cc1 the results were G9a block -6.5%[59 µM], FBPA coupling cs -2.0 and Sfp PPTase inh 15.2%.
For Cc1nn(Cc2ccc(Cl)cc2)c(C)c1NC(=O)c1cc(-c2ccc3c(c2)OCO3)on1 the results were G9a block -27.3%, Tau ThT inhib -9.3%, FBPA coupling cs 3.0, Sfp PPTase inh -0.1%, Tau fluor cs -5.2% and Tau fibril FP -5.1%.

Bioassay records from PubChem BioAssay.
